Source: PubChem BioAssay AID795 (NMMLSC, 2007)
Out of some 24,000 compounds screened, about 130 (0.54%) were called active. Only a selection was taken, and actives are over-represented in it overall. Values without a mark were called inactive.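 How the source made its calls: active means side scatter shift above 30%; inactive means the rest.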

assay: activators of LNCaP prostate cell differentiation, primary screen, flow cytometry side scatter (AID 795); settings: 4 d, at 10 µM, hits give high values;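 further: androgen-responsive LNCaP prostate cancer cells in charcoal-stripped serum medium; percent of cells past a gate set so DMSO wells show 10% shift; higher shift means more granular cells and more differentiation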

SMILES	side scatter shift
Cc1ccc(C(=O)N(CN2CCCC2=O)c2ccc(F)cc2)cc1	15%
COc1ccc(Cc2nnc(NC(=O)Cc3cccs3)s2)cc1	23%
CCn1c(SCC(=O)Nc2ccc3c(c2)OCCO3)nc2c(c1=O)SC(C)C2 (centres undefined)	8%
Cc1nc(NC(=O)C23CCC(C)(C(=O)O2)C3(C)C)sc1C (centres undefined)	4%
CC1=NCCN1S(=O)(=O)c1ccc(Br)c(C)c1	16%
CCCC1CC(C)(C(=O)Cn2[nH]c(=O)ccc2=O)OC1=O (centres undefined)	1%
O=C(C1CC1)N1CCN=C1SCc1ccc(Cl)cc1	11%
Clc1ccc(Cn2ncc3c(NCc4cccnc4)ncnc32)cc1	11%
COc1ccc(CCNC(=O)c2ccc3c(c2)NC(=O)C(N2CCOCC2)S3)cc1OC (centres undefined)	18%
CC(C)Nc1nc(N(c2ccccc2)c2ccccc2)nc(-n2ccnc2)n1	10%
Cc1ccnc(N2C(=O)c3ccccc3C2Nc2ccc3c(c2)OCCO3)c1 (centres undefined)	7%
CC1=C(C(=O)Nc2ccccc2)C(c2cccs2)C(C#N)=C(SCC#N)N1 (centres undefined)	4%
N#CC1=C(N)C(C#N)(C#N)[C@H](c2ccsc2)[C@H]2COCC=C12	9%
CN(Cc1ccccc1)C(=O)CCNC(=O)Cn1cnc2ccccc2c1=O	6%
NC(=O)CSC1=Nc2ccccc2C2=NC(CCC(=O)NCc3ccc(F)cc3)C(=O)N12 (centres undefined)	0%
Cc1ccc(-c2noc(-c3ccccc3C(=O)NCC3CCCO3)n2)cc1 (centres undefined)	5%
CCOC(=O)N1CCC(NC(=O)C(C)n2c3ccccc3c3cnn(C)c(=O)c32)CC1 (centres undefined)	6%
Cc1cc(C)c(C)c(S(=O)(=O)Nc2ccc(O)cc2)c1C	3%
O=S(=O)(Nc1ccccn1)c1ccc(Oc2ccccc2)cc1	13%
CCOC(=O)N1CCC(NC(=O)Cc2cn(C)c3ccccc23)CC1	8%
CCCC(=O)N1c2ccccc2NC2=C(C(=O)CCC2)C1c1ccc(F)cc1 (centres undefined)	12%
Cc1cccn2c(=O)c3cc(C#N)c(=O)n(CCCN4CCOCC4)c3nc12	4%

SMILES	side scatter shift
CCOC(=O)c1ccc(NC(=O)Cn2nnc(-c3ccc(C)cc3)n2)cc1	12%
CCCN1CCN(C(=O)Cn2ncc3ccccc32)CC1	6%
CC1(C)C(=O)Nc2ccccc2N1C(=O)COC(=O)Cn1cnc2ccccc2c1=O	7%
Cc1ccc(-n2nc3cc(Cl)c(NC(=O)c4ccco4)cc3n2)cc1	36% (active)
CCc1nnc(NC(=O)CSc2nnc(Cc3ccccc3)n2-c2ccc(OC)cc2)s1	6%
CCOC(=O)N1CCN(C(=O)c2ccc(S(=O)(=O)c3ccc(C)cc3)c(NC(C)=O)c2)CC1	8%
CCCCN(CC)CCCNC(=O)CS(=O)(=O)Cc1nc(-c2cccc(OC)c2)oc1C	7%
CCN(CC)C(=O)c1sc(NC(=O)c2ccco2)c(C#N)c1C	7%
COc1ccc2c(CC(=O)Nc3nnc(C4CC4)s3)coc2c1	7%
O=C(CNS(=O)(=O)c1ccc(Br)s1)NCc1ccc2c(c1)OCO2	9%
COc1ccccc1C(=O)N1CCNC(=O)C1CC(=O)Nc1ccc(Cl)cc1 (centres undefined)	7%
C/C(N)=C(\C#N)C(=O)NCCc1ccccn1	16%
O=C(Nc1ccccc1C(F)(F)F)c1cc(-c2ccc(O)cc2)on1	5%
Cc1ccc(N2C(=O)c3oc4ccccc4c(=O)c3C2c2cccnc2)nc1 (centres undefined)	3%
CCC(C)Sc1nnc(-c2c[nH]c3ccccc23)n1CCOC (centres undefined)	6%
CC(=O)c1c(N)n(C)c(=O)n(C)c1=O	0%
O=C(c1ccco1)N1CCN(c2cccc(Cl)c2)CC1	16%
CCOC(=O)Cn1c(N)c(C(=O)OC)sc1=S	0%
Cc1cc(C)nc(SCc2nnc(SCC(=O)Nc3ncc(C)s3)n2Cc2ccco2)n1	16%
COc1cccc(C(=O)Nc2c3c(nn2-c2cccc(C)c2C)CS(=O)(=O)C3)c1OC	8%
Fc1cc(F)c2nc(N3CCOCC3)sc2c1	5%
CCOC(=O)c1cccc(NC(=O)CCc2c(C)nc3ncnn3c2C)c1	4%
